Assay results published in PubChem BioAssay.
The source made the active and inactive calls.

Test system: Wnt5a (protein binding on small-molecule microarray)
Assay: small molecules binding Wnt5a protein – biophysical, small-molecule microarray, 635/667 nm fluorescence, primary screen (AID 1142);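 also: fluorescence read at 667 nm with signal to noise per printed feature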
Details: 635 nm fluorescence, higher = more signal

Compound | composite z-score
CCOC(=O)[C@H](CC(C)C)NC(=O)CCC1CC(OC(=O)NCCc2ccc(F)cc2)CC2(CCCC(COC(=O)NCCCN3CCCC3=O)O2)O1 (some centres not stated) | 0.189
CC(CCC(=O)OC[C@H]1O[C@H](C#Cc2ccccc2)C=C[C@@H]1Oc1ccc(C)cc1)=NOC[C@@H](C)[C@H](OCc1ccccc1)C(C)C | -0.174
CCOC(=O)[C@H](Cc1ccccc1)NC(=O)CCC1CC(OC(=O)NCc2cccc3ccccc23)CC2(CCCC(COC(=O)NCCc3ccccc3OC)O2)O1 (some centres not stated) | 0.201
COC(=O)[C@H](C)NC(=O)CCC1CC(OC(=O)NCCc2ccc(F)cc2)CC2(CCCC(COC(=O)NCCc3ccccc3OC)O2)O1 (some centres not stated) | 0.249
CCOC(=O)NN=C1C[C@@H](O)[C@@H](O)[C@@H]2[C@@H]3C(=O)N(C[C@@H]4CCCO4)C(=O)[C@@H]3CC[C@H]12 | 0.0534
CON=C1c2cc(OC)ccc2O[C@H](c2cccc(OC)c2)[C@H]1O | -0.038
COC(=O)[C@H](C)NC(=O)CCC1CC(OC(=O)NCc2ccc3c(c2)OCO3)CC2(CCCC(COC(=O)NCCC(C)C)O2)O1 (some centres not stated) | 0.151
C[C@H]1C=CCC(=O)OC[C@H](C)C(=O)N2CCC[C@H]2C(=O)OC1 | 0.193
CCCNC(=O)OC[C@H]1O[C@H](CCON=C2C[C@@H](O)[C@@H](O)[C@@H]3[C@@H]4C(=O)N(CC)C(=O)[C@@H]4CC[C@@H]23)C=C[C@@H]1Oc1ccc(OC)cc1 | 0.0561
COC(=O)[C@@H]1CC[C@H](C)[C@@H](c2ccc(C)cc2)N1C(=O)c1ccc(C=NO[C@@H](C)c2cc(-c3c(C)cc(C)cc3C)no2)cc1 | 0.153
CC(C)(C)N1C(=O)[C@H]2[C@H]3[C@H](O)[C@H](O)CC(=NNC(=O)OCc4ccccc4)[C@H]3CC[C@H]2C1=O | 0.0281
CO[C@@H]1COC(=O)CC=C[C@H](C)[C@H](OC)COC(=O)[C@@H]2CCCN2C(=O)CC=C[C@H]1C | 0.0408
Cc1cc2c(nc1C)CCCCN2CC(O)CN1CCCc2nc(-c3ccc(Br)cc3)ccc21 (configuration not stated) | 0.0684
COc1ccc(O[C@H]2C=C[C@@H](C#Cc3ccccc3)O[C@@H]2CO)cc1 | -0.0391
C#CCCCON=C1C[C@@H](O)[C@@H](O)[C@@H]2[C@@H]3C(=O)N(C[C@@H]4CCCO4)C(=O)[C@@H]3CC[C@H]12 | -0.0106
O=C1[C@H]2[C@H]3[C@H](O)[C@H](O)CC(=NO[C@@H]4O[C@H](CO)[C@@H](O)[C@H](O)[C@H]4O)[C@@H]3CC[C@H]2C(=O)N1c1cccc(Oc2ccccc2)c1 | 0.0469
CC#CCOCCC=C1c2ccccc2[C@@H](OC)[C@@H]1C | 0.179
CCOC(=O)[C@H](CC(C)C)NC(=O)CCC1CC(OC(=O)NCc2ccc3c(c2)OCO3)CC2(CCCC(COC(=O)NCCOc3ccccc3)O2)O1 (some centres not stated) | 0.278
CON=C(C)CCN1CCCCc2nc(C)c(C)cc21 | 0.0272
C=CC[C@@H]1C=C[C@H](ON=CC[C@@H]2C=C[C@H](OC(C)=O)[C@@H](COC(C)=O)O2)[C@@H](CO)O1 | 0.521
C[C@@H]1CC[C@@H](C(=O)O)N[C@H]1c1cccc(N2CCOCC2)c1 | -0.0449
CC(=O)OC[C@H]1O[C@H](CC=NOC[C@@H](O)COCc2ccco2)C=C[C@@H]1OC(C)=O | 0.364
CC(CCN1CCc2nc(-c3ccccc3)c(-c3ccccc3)cc2C1)=NO[C@H](C)c1cn([C@H](CO)Cc2ccccc2)nn1 | 0.136
CCOC(=O)CCN1C(=O)[C@H]2[C@H]3[C@H](O)[C@H](O)CC(=NNC(=O)OCc4ccc(OC)cc4)[C@H]3CC[C@H]2C1=O | -0.169
CC(=O)OC[C@H]1O[C@@H](ON=C(C)CCC(=O)OC[C@H]2O[C@H](C#Cc3ccccc3)C=C[C@@H]2Oc2ccc(C)cc2)[C@H](OC(C)=O)[C@@H](OC(C)=O)[C@@H]1OC(C)=O | 0.428
O=C1CCCC=C1C(O)c1ccc([N+](=O)[O-])cc1 (configuration not stated) | 0.042

Test system: not listed separately
Assay: ATP-based viability of Huh7 replicon cells – cell-based, CellTiter-Glo luminescence, basal, 48 h, cytotoxicity control for HCV replication inhibitor project, primary screen (AID 1143);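 also: Huh7 hepatoma cells carrying a hepatitis C replication reporter with no stimulus; test concentration not given here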
Details: higher = more signal, called active from +8 up or from −8 down

Compound | z-score
CCOC(=O)[C@H](Cc1ccccc1)NC(=O)CCC1CC(OC(=O)NCc2ccc3c(c2)OCO3)CC2(CCCC(COC(=O)NCCOC)O2)O1 (some centres not stated) | -3.06 (inactive)
CCOC(=O)[C@H](Cc1ccccc1)NC(=O)CCC1CC(OC(=O)NCc2ccc3c(c2)OCO3)CC2(CCCC(COC(=O)NCCCN3CCCC3=O)O2)O1 (some centres not stated) | -1.98 (inactive)
COC(=O)[C@H](C)NC(=O)CCC1CC(OC(=O)NCCc2ccc(F)cc2)CC2(CCCC(COC(=O)NCCOc3ccccc3)O2)O1 (some centres not stated) | -0.471 (inactive)
O=C1CCCC=C1C(O)C1CCCCC1 (configuration not stated) | 0.869 (inactive)
CCOC(=O)NN=C1C[C@@H](O)[C@@H](O)[C@@H]2[C@@H]3C(=O)N(c4ccc(F)cc4F)C(=O)[C@@H]3CC[C@H]12 | -4.03 (inactive)
CC(=O)OC[C@H]1O[C@H](CC=NO[C@@H](C)c2cc(-c3c(C)cc(C)cc3C)no2)C=C[C@@H]1OC(C)=O | 0.125 (inactive)
CCOC(=O)CCN1C(=O)[C@H]2[C@H]3[C@H](O)[C@H](O)CC(=NO[C@@H]4O[C@H](CO)[C@@H](O)[C@H](O)[C@H]4O)[C@H]3CC[C@H]2C1=O | 0.38 (inactive)
CCOC(=O)[C@H](CC(C)C)NC(=O)CCC1CC(OC(=O)NCCc2ccc(F)cc2)CC2(CCCC(COC(=O)NCc3cccc(C(F)(F)F)c3)O2)O1 (some centres not stated) | 0.215 (inactive)
C[C@H]1CC[C@@H](C(=O)O)N[C@@H]1c1cccc(N2CCCC2=O)c1 | 0.0659 (inactive)
CC(=O)OC[C@H]1O[C@@H](ON=C2[C@H]3CCn4c(=O)n(-c5ccccc5)c(=O)n4[C@H]3[C@H](O)[C@@H]3O[C@H]23)[C@H](OC(C)=O)[C@@H](OC(C)=O)[C@@H]1OC(C)=O | 1.03 (inactive)
CCOC(=O)[C@H](CC(C)C)NC(=O)CCC1CC(OC(=O)NCCc2ccc(F)cc2)CC2(CCCC(COC(=O)NCCCN3CCCC3=O)O2)O1 (some centres not stated) | 0.378 (inactive)
CC(CCC(=O)OC[C@H]1O[C@H](C#Cc2ccccc2)C=C[C@@H]1Oc1ccc(C)cc1)=NOC[C@@H](C)[C@H](OCc1ccccc1)C(C)C | -0.276 (inactive)
CCOC(=O)[C@H](Cc1ccccc1)NC(=O)CCC1CC(OC(=O)NCc2cccc3ccccc23)CC2(CCCC(COC(=O)NCCc3ccccc3OC)O2)O1 (some centres not stated) | -0.534 (inactive)
COC(=O)[C@H](C)NC(=O)CCC1CC(OC(=O)NCCc2ccc(F)cc2)CC2(CCCC(COC(=O)NCCc3ccccc3OC)O2)O1 (some centres not stated) | 0.137 (inactive)
CCOC(=O)NN=C1C[C@@H](O)[C@@H](O)[C@@H]2[C@@H]3C(=O)N(C[C@@H]4CCCO4)C(=O)[C@@H]3CC[C@H]12 | 0.587 (inactive)
CON=C1c2cc(OC)ccc2O[C@H](c2cccc(OC)c2)[C@H]1O | -3.45 (inactive)
COC(=O)[C@H](C)NC(=O)CCC1CC(OC(=O)NCc2ccc3c(c2)OCO3)CC2(CCCC(COC(=O)NCCC(C)C)O2)O1 (some centres not stated) | -2.02 (inactive)
C[C@H]1C=CCC(=O)OC[C@H](C)C(=O)N2CCC[C@H]2C(=O)OC1 | -0.401 (inactive)

Compound | z-score
CCCNC(=O)OC[C@H]1O[C@H](CCON=C2C[C@@H](O)[C@@H](O)[C@@H]3[C@@H]4C(=O)N(CC)C(=O)[C@@H]4CC[C@@H]23)C=C[C@@H]1Oc1ccc(OC)cc1 | -0.402 (inactive)
COC(=O)[C@@H]1CC[C@H](C)[C@@H](c2ccc(C)cc2)N1C(=O)c1ccc(C=NO[C@@H](C)c2cc(-c3c(C)cc(C)cc3C)no2)cc1 | -1.31 (inactive)
CC(C)(C)N1C(=O)[C@H]2[C@H]3[C@H](O)[C@H](O)CC(=NNC(=O)OCc4ccccc4)[C@H]3CC[C@H]2C1=O | -3.97 (inactive)
CO[C@@H]1COC(=O)CC=C[C@H](C)[C@H](OC)COC(=O)[C@@H]2CCCN2C(=O)CC=C[C@H]1C | -0.754 (inactive)
Cc1cc2c(nc1C)CCCCN2CC(O)CN1CCCc2nc(-c3ccc(Br)cc3)ccc21 (configuration not stated) | 0.304 (inactive)
COc1ccc(O[C@H]2C=C[C@@H](C#Cc3ccccc3)O[C@@H]2CO)cc1 | -4.1 (inactive)
C#CCCCON=C1C[C@@H](O)[C@@H](O)[C@@H]2[C@@H]3C(=O)N(C[C@@H]4CCCO4)C(=O)[C@@H]3CC[C@H]12 | 0.119 (inactive)
O=C1[C@H]2[C@H]3[C@H](O)[C@H](O)CC(=NO[C@@H]4O[C@H](CO)[C@@H](O)[C@H](O)[C@H]4O)[C@@H]3CC[C@H]2C(=O)N1c1cccc(Oc2ccccc2)c1 | 0.353 (inactive)
CC#CCOCCC=C1c2ccccc2[C@@H](OC)[C@@H]1C | 0.447 (inactive)
CCOC(=O)[C@H](CC(C)C)NC(=O)CCC1CC(OC(=O)NCc2ccc3c(c2)OCO3)CC2(CCCC(COC(=O)NCCOc3ccccc3)O2)O1 (some centres not stated) | -0.705 (inactive)
CON=C(C)CCN1CCCCc2nc(C)c(C)cc21 | 0.559 (inactive)
C=CC[C@@H]1C=C[C@H](ON=CC[C@@H]2C=C[C@H](OC(C)=O)[C@@H](COC(C)=O)O2)[C@@H](CO)O1 | 0.0101 (inactive)
C[C@@H]1CC[C@@H](C(=O)O)N[C@H]1c1cccc(N2CCOCC2)c1 | -0.538 (inactive)
CC(=O)OC[C@H]1O[C@H](CC=NOC[C@@H](O)COCc2ccco2)C=C[C@@H]1OC(C)=O | 0.0896 (inactive)
CC(CCN1CCc2nc(-c3ccccc3)c(-c3ccccc3)cc2C1)=NO[C@H](C)c1cn([C@H](CO)Cc2ccccc2)nn1 | -2.39 (inactive)
CCOC(=O)CCN1C(=O)[C@H]2[C@H]3[C@H](O)[C@H](O)CC(=NNC(=O)OCc4ccc(OC)cc4)[C@H]3CC[C@H]2C1=O | -0.401 (inactive)
CC(=O)OC[C@H]1O[C@@H](ON=C(C)CCC(=O)OC[C@H]2O[C@H](C#Cc3ccccc3)C=C[C@@H]2Oc2ccc(C)cc2)[C@H](OC(C)=O)[C@@H](OC(C)=O)[C@@H]1OC(C)=O | -1.1 (inactive)
O=C1CCCC=C1C(O)c1ccc([N+](=O)[O-])cc1 (configuration not stated) | 1.18 (inactive)
